The source of these data is ChEMBL document CHEMBL3988442, “University of Dundee, Small-Polar-MMV Screening Library” (2021).

Among all 48,000 compounds or so, about 13,000 (27%) showed an effect of 50% or more. Some of the results follow.

The test system of this assay is Wolbachia pipientis. In words: Anti-Wolbachia Cell-Based Screen. To be noted: 5 µM. The class given is functional. On the set-up: scale not given: in the data most compounds retested in dose-response had high values.
Turning to `COc1cc2c(cc1OC)CN(C(C(=O)O)c1c(C)nn(C)c1C)CC2` (centres undefined), the “Percent Effect” value was 14.43%. The value for `Cc1ccc(CNCc2c(C)nn(C)c2N(C)C)cn1` was -12.73%. Regarding `CCC(CC)c1cc(CNC(=O)N2CCOC(C)C2)on1` (centres undefined), the “Percent Effect” value was 0.178%. For the compound `CC1CCCN(Cc2c(C3CC3)[nH]c3ncccc23)C1` (centres undefined), the “Percent Effect” value was 97.08%. The value for `Cc1csc(N2CCN(C(=O)CCn3cncn3)CC2)n1` was 2.857%; that for `Cc1[nH]c(-c2ccccc2)nc1C(=O)N1CCC(O)(CO)CC1` was -2.686%. As to `CN(C)CCNC(=O)c1cc2c(s1)CCN2S(C)(=O)=O`, the “Percent Effect” value is on record as 114.7%. The value for `Cc1nc2[nH]cnc(NCCCN3CCOCC3)c-2n1` was 111.6%; that for `CCCc1cc(C(=O)N2C[C@H](O)[C@@H](N3CCCC3)C2)ccn1` was -25.18%; that for `O=C(Cc1ccsc1)N1CCCC(CNS(=O)(=O)Cc2ccccc2)C1` (centres undefined) was -10.03%. As for `Cc1nc(C)c(CCNC(Cc2ccncc2)C(F)(F)F)s1` (centres undefined), the “Percent Effect” value is reported as 2.095%. `COCCN1Cc2ccccc2C2(CCN(C(=O)c3ccco3)CC2)C1`: the “Percent Effect” value is 91.37%.

Take `CC(C(=O)O)N1CC2(CCC1=O)CCN(C/C=C/c1ccccc1)CC2` (centres undefined): the “Percent Effect” value is on record as -24.48%. As to `O=C(CCc1nccs1)N1CCN(c2ccc(Cl)cn2)CC1`, the “Percent Effect” value stood at 142.1%. The value for `NC(=O)CN(CC(=O)NCc1cccc(Cl)c1)C1CCCC1` was 3.155%.

For the compound `Cc1cc2n(n1)CC(CNC1CCN(C3CC3)CC1)CN2` (centres undefined), the “Percent Effect” value is recorded as -6.962%.

On to `CC(C)c1nn(C)c(N(C)C)c1CNCc1ccnn1C`, for which the “Percent Effect” value is 10.31%. The value for `CCS(=O)(=O)N1CCc2nnc(CN(C)C(C)C)n2CC1` was -16.92%. For the compound `O=C(C1CCOC1)N1CCN(CC(F)(F)F)c2ccccc21` (centres undefined), the “Percent Effect” value amounted to 125.3%. The value for `CN(C(=O)c1cc(Cl)c[nH]1)C1CCN(c2ccccn2)CC1` was -4.084%; that for `CCOc1ccc(NC(=O)NC2CCc3nc(C)nn3C2)cc1Cl` (centres undefined) was -21%.

In the case of `Cc1cc(C(=O)NCC(F)(F)F)c2c(C3CCNCC3)noc2n1`, the “Percent Effect” value was 137.6%. The value for `Cc1nc(C)n(CC2CCCN(CCCS(=O)(=O)N(C)C)C2)n1` (centres undefined) was -11.1%; that for `COc1ccc(F)cc1C(C)NC(=O)Nc1nncs1` (centres undefined) was 5.791%; that for `CC(NC(=O)CSCC#N)c1cccc(NC(=O)c2ccccc2)c1` (centres undefined) was 1.227%.

For `CCOCCCNC(=O)CCCC(=O)n1nc(C)c2ccccc21`, the “Percent Effect” value turned out to be 114.3%. Consider `COc1ccc2c(c1)C(C(=O)N(C)CCCc1nccn1C)CC(=O)N2` (centres undefined), for which the “Percent Effect” value is on record as 9.372%. The value for `Cc1cc(C)nc(NC2CCc3nc(C)nn3C2)n1` (centres undefined) was 12.23%.

On to `CCOCCS(=O)(=O)N(CC)Cc1ccc(Cl)s1`, for which the “Percent Effect” value was -4.367%.

Take `COCCN1CCC(CNC(=O)c2cc(Cl)c[nH]2)CC1`: the “Percent Effect” value worked out at 92.15%.

Take `O=C(CNc1ccc(F)cc1OCC(F)(F)F)NCC(F)(F)F`: the “Percent Effect” value was -7.353%. The value for `Cn1cc(CNC2CCc3c(ccc(=O)n3Cc3ccncc3)C2)cn1.O=C(O)C(F)(F)F.O=C(O)C(F)(F)F` (centres undefined) was 101.4%; that for `O=C(c1ccco1)N1CCO[C@@H]2CN(c3ncc(F)cn3)CC[C@@H]2C1` was -7.545%. The value for `Cn1cc(C2=NOC(C(=O)NC3(c4cccc(F)c4)CCCC3)C2)cn1` (centres undefined) was 105.1%.

As to `CCc1ccc(CN2CC[C@@H]3CN(S(C)(=O)=O)CCO[C@@H]3C2)o1.O=C(O)C(F)(F)F`, the “Percent Effect” value is reported as 2.069%. With `CCOc1ccc(CN(C)C(=O)NC(C)c2nncn2C)cc1` (centres undefined), the “Percent Effect” value is -12.44%. Regarding `Cc1nc(-c2ccco2)ccc1C(=O)N1CCc2nnc(N)cc2C1`, the “Percent Effect” value came out at -5.155%.

Take `Cc1cc(N)nc(SC2CCCN(Cc3ccccc3)C2=O)n1` (centres undefined): the “Percent Effect” value is on record as -26.38%. On to `O=c1c2cnc(N3CCCCC3)nc2ccn1-c1ccccc1F`, for which the “Percent Effect” value is recorded as 37.48%. As to `CCOCC(O)CN1CCN(C(=O)c2ccccc2Cl)CC1` (centres undefined), the “Percent Effect” value was determined as -0.07038%. On to `Cc1cnn(CC2CCCN2C(=O)Cc2cn3ccsc3n2)c1` (centres undefined), for which the “Percent Effect” value is 12.98%.

For `O=C(O)CCCc1ccc2c(c1)CC(=O)N2`, the “Percent Effect” value was -9.679%. For the compound `CC(C)C1CN(C(=O)Nc2cnn(CC(F)F)c2)CCS1` (centres undefined), the “Percent Effect” value is listed as -11.36%. The value for `CC(=O)NCC(=O)N1CCN(C)c2ncccc2C1` was -12.03%; that for `COCCNC(=O)C(C)S(=O)(=O)c1ccc(OC)cc1` (centres undefined) was -5.557%. The value for `COCCNC(=O)c1cc(S(=O)(=O)N2CCCCC2)cs1` was 0.5112%; that for `CCC(CC)N(Cc1ccc2c(c1)OCO2)C(=O)c1ccc(=O)n(C)c1` was -1.967%; that for `Cn1cc(CN2CCOCC3(C2)CN(c2ccccc2)C(=O)CO3)cn1.O=C(O)C(F)(F)F` (centres undefined) was -5.421%. `O=C(NCC(O)c1ccc(Cl)s1)c1ccoc1` (centres undefined): the “Percent Effect” value is on record as 3.126%. The value for `COc1ccccc1CC(NC(=O)N1CCOCC1)C(C)C` (centres undefined) was -8.474%.

Take `O=C(Cc1ccccc1)N1CCC2(CC(=O)N(c3cccc(F)c3)C2)C1` (centres undefined): the “Percent Effect” value stood at -7.146%. The value for `CCC(CNC1CCN(C(C)=O)CC1)Oc1ccccc1Cl` (centres undefined) was 3.786%.

For the compound `COCCN1C[C@H]2CN(C(=O)NC(C)C)CCN2C1=O`, the “Percent Effect” value was -4.801%. The value for `CSc1nc2cc(C)n(CC(=O)N3CCCC3)c2c(=O)n1CC(C)C` was 4.703%; that for `Cc1ccsc1CCNC(C)C(=O)NC1CCCC1` (centres undefined) was 3.624%; that for `CC(C)Cc1noc(CN2CCCC(Cn3cncn3)C2)n1` (centres undefined) was 3.537%.

`CCSCC(C)NCc1ccccc1-n1ccnc1` (centres undefined): the “Percent Effect” value was 26.03%. The value for `O=C(CN1CCS(=O)(=O)CC1)NCc1cccc(Br)c1` was -5.799%; that for `Cc1cc(C(=O)N2C[C@@H](CN(C)CCN(C)C)[C@@H](CO)C2)nc(C)n1` was -17.75%; that for `Cc1nonc1CN(C)Cc1cnn(-c2ccc(Cl)cc2)c1` was 133.6%. With `Cc1ccc(-c2ncc(CNc3cnccc3CO)s2)cc1`, the “Percent Effect” value is -6.325%. The value for `O=C(c1cc2cccc(F)c2[nH]1)N1C[C@@H](O)[C@H](N2CCOCC2)C1` was 110.4%; that for `CC(C)Cc1cc(C(=O)NC(C)C)[nH]n1` was 116%. As for `NC(=O)c1csc(C(=O)N2CCCC(n3cccn3)C2)c1` (centres undefined), the “Percent Effect” value was 118.9%. In the case of `Cn1cnc2c1C(COCC1CC1)CN(C(=O)c1ccsc1)C2` (centres undefined), the “Percent Effect” value was -2.938%. Turning to `OCc1cc2ccccc2nc1N1CCCC1`, the “Percent Effect” value amounted to 4.126%. The value for `CCS(=O)(=O)NCC1OCCc2cn(CCOC)nc21` (centres undefined) was -0.9126%; that for `CN(C)c1ccc(CC2CCN(c3cnccn3)C2)nn1` (centres undefined) was 129.7%. In the case of `CO[C@H]1CN(Cc2ccc(F)c(F)c2)C[C@@]12CCCO2`, the “Percent Effect” value is on record as 125.7%.

Take `Cc1ncc(COc2ccc(N(C)S(C)(=O)=O)cc2)s1`: the “Percent Effect” value is recorded as -0.05196%.

Regarding `Cl.Cn1ccnc1CNC(=O)c1ccnc(C2CCNCC2)c1`, the “Percent Effect” value was 112.8%. In the case of `COc1ccc(C(=O)N2C[C@@H](O)[C@H](NCCc3ncccc3C)C2)cc1`, the “Percent Effect” value stood at 97.07%. The value for `N#Cc1cccnc1N1CCC2(CCCN(C3CCOCC3)C2=O)C1` (centres undefined) was -10.29%; that for `CC(C)c1ocnc1C(=O)N1CCCC(c2ccn[nH]2)C1` (centres undefined) was -7.734%; that for `O=C1CCSCC(C(=O)N2CCN(C3CCCCC3)CC2)N1` (centres undefined) was 2.707%. Turning to `Cc1cc(-c2ccc(C(=O)O)cc2)nc(C2CCN(C(C)C)CC2)n1`, the “Percent Effect” value is on record as 108.9%.

As to `CCC(Nc1nc(C)nc2onc(C)c12)c1nc(C)c(C)s1` (centres undefined), the “Percent Effect” value was determined as 99.23%. Regarding `Cc1nn(C(C)C)c(C)c1NC(=O)c1ccccc1`, the “Percent Effect” value is given as -6.028%.

Regarding `CN(C)C(=O)c1cccc(CCNS(=O)(=O)c2ccccc2)c1`, the “Percent Effect” value turned out to be 19.97%. The value for `Cc1nc(NC(=O)N2CCCC(C(C)(C)O)C2)nn1C` (centres undefined) was 7.598%. As for `COCCN1CCC(NCc2ccc(F)cc2F)C1` (centres undefined), the “Percent Effect” value is on record as 87.91%.

Turning to `CC(=O)Nc1ccc(CNC2CCCSC2)cc1` (centres undefined), the “Percent Effect” value was determined as -9.842%.

As to `CCOC(=O)C1(Cc2ccccc2-c2ccccc2OC)CCNCC1.Cl`, the “Percent Effect” value was found to be 172.1%. Regarding `O=C1CCCN1CCN1CCC(c2ccn[nH]2)CC1`, the “Percent Effect” value is given as 6.838%. As for `CN1C(=O)C2(CCN(C(=O)c3ccccc3)CC2)c2cc(F)ccc21.Cl`, the “Percent Effect” value was -1.303%. The value for `O=C1N(c2ccc(Br)cc2)Cc2nc(=O)[nH]n21` was 13.29%; that for `CN(CCCc1ccc(C(F)(F)F)cc1)Cc1nccn1C` was -12.04%. As for `O=S(=O)(CCNCc1cc(O)c2cc(F)ccc2n1)N1CCCC1`, the “Percent Effect” value was -19.62%.

On to `CCc1ccc2nc(C)cc(C(=O)NC3CCC(=O)N(C)C3)c2c1` (centres undefined), for which the “Percent Effect” value is on record as -60.56%. The value for `O=S1(=O)CCC(N(Cc2nc3ccccc3o2)Cc2cccs2)C1` (centres undefined) was 98.01%. The value for `COC1CCN(S(=O)(=O)N2CC[C@@](O)(C3CCC3)[C@H](C)C2)CC1` was -8.21%. The value for `CCOC(=O)N1CC(C)=C(C)CN1C(=O)Nc1ccc(Cl)c(Cl)c1` was 122.4%; that for `CS(=O)(=O)N1C[C@@H]2COC[C@@H](CC(=O)N3CCCCO3)[C@@H]2C1` was -9.378%; that for `Cn1cc(C2(C)CN(Cc3ccc(O)c(Cl)c3)CCO2)cn1` (centres undefined) was -11.09%.
